Sensor-assay potency score (higher = more potent) data for 38 sequences are collected here from the OligoGym collection.
Note: reference of the scale not given here.

For the first test, the target named is NXF5. Put plainly: pooled miR-30 sensor sort-seq; sequence = guide strand. The note with it: shRNA.
Regarding TTGAAGTACTTGCACAAGTTGC, the sensor-assay potency score (higher = more potent) was -0.882.
Turning to TTTTGTGTGCTTTAGCAGCTTC, the sensor-assay potency score (higher = more potent) is 0.239.
The sequence TTTCTTTCAGTGATCTTCAGGG displayed a sensor-assay potency score (higher = more potent) of 0.16.

A further test concerns the target OAS3. Described as above. The note with it: shRNA.
As for TTTGTTCTGAGCCGCAACCTGG, the sensor-assay potency score (higher = more potent) is -1.14.
TTCAGAATCACAGCCACCCTTG yielded a sensor-assay potency score (higher = more potent) of -0.336.
TTGTAGTCCGTGAAGCAGTTGA showed a sensor-assay potency score (higher = more potent) of -0.0592.
As to TTGAACTGGGAGTCCTTCCCGC, the sensor-assay potency score (higher = more potent) is -0.289.
In the case of TGTAGCTCTGTGAAGCAGGTGG, the sensor-assay potency score (higher = more potent) was determined as 0.189.
In turn, TTTGGTGCCAGAACTGAGCTGC returned a sensor-assay potency score (higher = more potent) of 0.736.
The sequence TTCAACATCACAGCCATCCCTT returned a sensor-assay potency score (higher = more potent) of -0.469.
Regarding TTCTCTACGAACTCCTTCCGCG, the sensor-assay potency score (higher = more potent) is -0.635.
TAGGCTGAAAGCATCCTTCTTA had a sensor-assay potency score (higher = more potent) of 0.0263.
On the same count and under the same terms, to TTGACCGTCCAGTAGACACAGA belongs -0.525; to TAGACTTGAGAGCTGGGCCTGG, -0.478.
With TACCAGTGCTTCACCAGCCGGA, the sensor-assay potency score (higher = more potent) is -0.364.

In another test the target is OCA2. The description is as above. Conditions: shRNA.
TAACACATCCCAACAGTGCAGG: the sensor-assay potency score (higher = more potent) was -0.397.
The same measure, in the same setting: for TAGCAGGTATCTTCGCTCCCAG the value was -0.952; for TTTGTGAAGATCACTTCTGCAA, 0.623; for AACAGTGCAGGACACAACCATC, -1.7.
Turning to TTATAAAGCTTTCTGTTCCAGT, the sensor-assay potency score (higher = more potent) is -0.265.
In the case of TTGTCTTGGATCAAGGTTGAGC, the sensor-assay potency score (higher = more potent) was -0.397.
Turning to TTGTTCTCCAACATATTCTATT, the sensor-assay potency score (higher = more potent) is -1.21.
In turn, TTGAGCACCTCACACAACCTTA gave a sensor-assay potency score (higher = more potent) of -0.642.
The same measure, in the same setting: to TTTGTTCTCCAACATATTCTAT belongs -1.25.
TTCAGTTCAACAATCTCACTGG registered a sensor-assay potency score (higher = more potent) of 0.691.
Consider TTTTCTTCTTCAAACAGTGGGG, for which the sensor-assay potency score (higher = more potent) is -0.306.

Another test has as its target OCLM. The test is described as above. Conditions: shRNA.
TAGAAGAGTATACTAATGTGTC came in with a sensor-assay potency score (higher = more potent) of -0.0959.
For TATACTAATGTGTCTGCTAAGG, the sensor-assay potency score (higher = more potent) was -1.53.
In the case of TACTAATGTGTCTGCTAAGGTA, the sensor-assay potency score (higher = more potent) is -0.482.
The sequence TTAAATAGAAGAGTATACTAAT had a sensor-assay potency score (higher = more potent) of -0.462.
On to AATACCACTCTTATAAAGGATT, for which the sensor-assay potency score (higher = more potent) was -1.36.
As to TTTAAATAGAAGAGTATACTAA, the sensor-assay potency score (higher = more potent) was -0.591.
Sequence AAAGAATACCAGGATAGCCATA gave a sensor-assay potency score (higher = more potent) of -1.76.
With AAGAGTATACTAATGTGTCTGC, the sensor-assay potency score (higher = more potent) came to 0.0499.
In turn, ACTAATGTGTCTGCTAAGGTAA gave a sensor-assay potency score (higher = more potent) of -1.12.
In turn, TCTGCTAAGGTAAATCTTTAAC had a sensor-assay potency score (higher = more potent) of -1.77.
The sequence TAATACCACTCTTATAAAGGAT had a sensor-assay potency score (higher = more potent) of -0.68.
Same read-out and setting: for ATAGAAGAGTATACTAATGTGT the value was -0.144.
